# Screens deposited in PubChem BioAssay by National Center for Advancing Translational Sciences (NCATS).
# Hits are enriched below; roughly 19% of the tested compounds scored in any of these assays.
# Shiga inhibitor: A qHTS for Small Molecule Inhibitors of Shiga Toxin. Vero cells, Shiga toxin protein synthesis inhibition reporter. inhibition, % at 38.7 µM. 290,000 tested, 9.2% active. AID 2315, 2010; in the data active = inhibition mostly above about 28%, no sharp cut-off; inactive = mostly below about 43%; note: 0% is about no effect
# Marburg entry inh: qHTS for inhibitors of binding or entry into cells for Marburg Virus; Marburg virus pseudotyped entry inhibition, cell reporter; Potency, µM (highest dose often 37.8 µM), for the others: top-dose activity change, negative = inhibition, usual class: inhibitors; 300,000 tested, 1.8% active; calls by dose curve; tested in HEK293 cells; note: potency is the fitted concentration of half-maximal effect; % is set by controls: 0 for no effect and ±100 for the full control effect
# Pf growth 48h: Primary qHTS for delayed death inhibitors of the malarial parasite plastid, 48 hour incubation; P. falciparum luciferase growth in erythrocytes, 48 h; Potency, µM (series often up to 28.7 µM), for the others: top-dose activity change, negative = inhibition, actives largely listed as inhibitors; 310,000 tested, 5.9% active; AID 504832, 2011; note: potency is the fitted concentration of half-maximal effect; % is set by controls: 0 for no effect and ±100 for the full control effect
#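 Erythrocytes infected with P. falciparum carrying an integrated firefly luciferase reporter (2% hematocrit, 0.1% parasitemia final) were exposed to compounds in RPMI 1640 with 0.5% Albumax at 37 C, 5% CO2. Growth inhibition was scored as reduced luminescence.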
# Lassa entry inh: qHTS for Inhibitors of binding or entry into cells for Lassa Virus | Lassa virus pseudotype entry inhibition, cell reporter | AID 540256, 2011 | Potency, µM (doses to about 37.9 µM), without a hit: at the top dose activity change, negative = inhibition, actives largely listed as inhibitors | 300,000 tested, 1.2% active; calls by dose curve; tested in HEK293 cells; note: potency is the fitted concentration of half-maximal effect; % is set by controls: 0 for no effect and ±100 for the full control effect; nearly all actives have a fitted effect of over 50% in size
# Pf growth 96h: Primary qHTS for delayed death inhibitors of the malarial parasite plastid, 96 hour incubation. P. falciparum luciferase reporter growth, 96 h. Potency, µM (titrated, usually from 28.7 µM), for the others: at the top dose activity change, negative = inhibition, usual class: inhibitors. 320,000 tested, 6.9% active; note: potency is the fitted concentration of half-maximal effect; % is set by controls: 0 for no effect and ±100 for the full control effect
#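 Cell-based qHTS: luciferase-tagged P. falciparum in erythrocytes (2% hematocrit, 0.05% parasitemia final) incubated with compounds for 96 hours, 37 C, 5% CO2; luciferase detection reagent then added and luminescence measured.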
# Cycloheximide cs: Cycloheximide Counterscreen for Small Molecule Inhibitors of Shiga Toxin; max response, %; cell reporter, cycloheximide protein synthesis inhibition counterscreen; 300,000 tested, 12% active; AID 2314, 2010; in the data active = max response mostly above about 13%, no sharp cut-off; inactive = mostly below about 14%; note: read at 38.3 µM for the half of the compounds with a filed dose; 0% is about no effect
# Active calls of the source: *; ? = inconclusive; · = no result shown; [ ] = dose if it differs, or a comment. Unless noted, calls come from the whole dose curve; as a rule, active = well fitted inhibition curve with a large enough effect; inconclusive = small, poorly fitted or top-dose-only effect, or another doubt; inactive = no such curve, though single readings can be large or run the other way.
SMILES,Shiga inhibitor,Marburg entry inh,Pf growth 48h,Lassa entry inh,Pf growth 96h,Cycloheximide cs
O=c1[nH]c(NCc2ccccc2)nc2c1CCCC2,-8,-12%,13µM*,3%,8.3µM*,-1
Cc1ccc2nc(SCC(=O)Nc3ncccn3)[nH]c2c1,57,·,17%,·,38%,4
CCCCn1c(=O)[nH]c2nc3cc(NC(C)=O)ccc3nc2c1=O,5,11%,15µM*,14%,2%,7
O=C(NNC(=O)C12CC3CC(CC(C3)C1)C2)c1ccccn1,15,10µM*,4.1µM*,7.9µM*,4.1µM*,-3
Cc1cccc(Nc2nc(-c3cccs3)cs2)n1,68*,?,31%,?,0%,46*
COC(=O)c1ccc(S(=O)(=O)N2CCCCCC2)cc1,-3,19%,-1%,11%,7%,-1
CCCC(=O)Nc1nc(-c2ccccc2)ns1,28*,?,224%,21µM*,220%,86*
CC(=O)OCCn1c(C)[n+](CCOC(C)=O)c2cc(Cl)c(Cl)cc21,-3,-2%[46.1 µM],?,13%[46.1 µM],?,-4
CN(C)C(=O)CCc1nc2sc3c(c2c(=O)[nH]1)CCCC3,-17,?,9%,2%,·,-1
O=C(Cc1cccc2ccccc12)NNC(=O)Nc1cccc(Cl)c1,-6,?,2%,?,122%,-2
CCOc1cc(/C=N/NC(=O)c2cccnc2)cc(Br)c1OCC(N)=O,12,-17%[46.1 µM],-20%[5.75 µM],·,14%,-2
COCc1c(C(=O)Nc2nc(C)cs2)oc2ccccc12,44*,·,16%,·,43%,25*
COc1ccc(Nc2oc(-c3cccs3)nc2C#N)cc1,146*,?,53%,?,?,62*
Cc1cc(C)c(Cn2c3ccccc3c3cnn(CC(=O)NCCN4CCOCC4)c(=O)c32)c(C)c1,-4,·,?,·,?,-10
COc1ccc([C@@H]2[C@@H]3C(=O)N(C(C)(C)C)C(=O)[C@@H]3[C@]3(Cc4ccc(Cl)cc4)C(=O)N(c4cccc(Br)c4)C(=O)N23)cc1,1,·,?,·,?,-3
COC(=O)c1ccc(NC(=O)CCCCCn2nnc3ccccc3c2=O)cc1,10,·,5.2µM*,·,3.3µM*,8
Cc1ccccc1CS(=O)(=O)Cc1ccc(C(=O)NCCc2ccccc2)o1,12,·,?,4%[46.1 µM],-8%,23*
Cc1sc2ncnc(N3CCN(Cc4ccccc4)CC3)c2c1-c1ccccc1,0,3%[46.1 µM],12µM*,?,10µM*,-8
CSc1ccc(C2Nc3cccc4cccc(c34)N2)cc1,·,·,?,·,?,11
COc1cc(NC(=S)N2CCN(S(=O)(=O)c3ccc(F)cc3)CC2)cc(OC)c1,15,21%,2.3µM*,?,-27%,1
COc1cccc(/C=N/c2nc3ccccc3[nH]2)c1O,-11,·,-3%,·,-23%,2
O=S1(=O)Nc2c(ccc3cccnc23)-c2ccccc21,29,?,2.6µM*,?,-1%[5.75 µM],8
CCOC(=O)c1[nH]c2ccccc2c1NC(=O)c1ccc(S(=O)(=O)N2CCOCC2)cc1,2,10%,?,9%,15µM*,-3
Cc1ccccc1NC(=O)CN1C(=O)C2C3CC(C(Br)C3Br)C2C1=O (centres undefined),-10,-8%,23%,-13%,81%,-2
COc1ccccc1NC(=O)c1ccccc1Nc1ccccc1,21,-6%,5.2µM*,-15%,?,-1
SMILES,Shiga inhibitor,Marburg entry inh,Pf growth 48h,Lassa entry inh,Pf growth 96h,Cycloheximide cs
CCc1nnc(NS(=O)(=O)c2ccc(NC(=S)NC(=O)/C=C/c3ccccc3)cc2)s1,-9,?,-6%,12%,-7%,0
CCN(C(=O)C(Cc1ccccc1)NS(=O)(=O)c1cccc2nsnc12)c1ccccc1 (centres undefined),·,4%[46.1 µM],·,-1%[46.1 µM],·,·
COC(=O)c1ccc(C)c(NC(=O)CSc2sc3c(O)cc(=O)[nH]c3c2C#N)c1,-8,8%[46.1 µM],5%,0%[46.1 µM],16%,-4
CCOC(=O)Nc1ccc(C(=O)/C=C/c2ccccc2)cc1,29,?,3%,-2%[46.1 µM],?,22*
COc1ccc(CSc2nncn2C)cc1[N+](=O)[O-],3,-15%,20%,-2%,0%,1
O=C(Nc1ccc(NC(=O)c2ccccc2F)cc1)c1cccs1,·,·,153%,·,-3%,·
